The record followed here is PubChem BioAssay (NCATS).

Results filed as inconclusive are left out. The source made the active and inactive calls. The call rests on the fitted dose curve; in most records, active means well fitted curve in either direction with a large enough effect (not every such curve was filed as active); inconclusive means small, poorly fitted or top-dose-only effect, or another doubt; inactive means flat fitted curve, though single readings scatter.
On the % scale 0 is the no-effect control and ±100 the full control effect.

This experiment is described as follows: Stat Signaling Pathway (AID 446).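 Further: ME-180 cervical cancer cells given 40 pM IL-6 alongside compound; SIE-controlled beta-lactamase reporter measured as 460/530 nm FRET emission ratio.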 The conditions noted are these: ME-180 SIE beta-lactamase reporter, IL-6 stimulated, 5 h; at 17.2 µM (top of the series) unless noted. In short, it runs like this:
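Reporter line: ME-180 cervical carcinoma, SIE-beta-lactamase. Treatment: compound with 40 pM IL-6, 5 hrs, 37 C, in low-serum OPTI-MEM with 10 mM HEPES pH 7.3. Detection: 460/530 nm fluorescence.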
As for `COc1ccc(OC)c(C2C(C#N)=C(N)Oc3cc(C)[nH]c(=O)c32)c1` (stereo not drawn), the activity, negative = inhibition was 3.99% (inactive). In the case of `Cc1nn(CC(=O)N2CCOCC2)c(=O)c2ccccc12`, the activity, negative = inhibition was 1.28% (inactive). Regarding `Cc1c(NC(=O)C(CC(=O)O)NCc2ccco2)c(=O)n(-c2ccccc2)n1C` (stereo not drawn), the activity, negative = inhibition was 1.34% (inactive). For `COc1cc(/C=N/n2c(C)nnc2C)cc(OC)c1OC`, the activity, negative = inhibition is -4.5% (inactive). For the compound `CC1(C)Cc2nc(N)c(C(=O)NCCO)cc2CO1`, the activity, negative = inhibition is 9.02% (inactive). Take `Cn1cccc1/C=N/n1cnnc1`: the activity, negative = inhibition was 4.51% (inactive). The same measure for `COC(=O)COn1c(SCC(=O)OC)nc2ccccc2c1=O`: -1.3% (inactive); for `Cc1ccc(C2CC(C(F)(F)F)n3ncc(C(N)=O)c3N2)cc1` (stereo not drawn): 5.84% (inactive).

In the case of `Cc1nc2c(c(=O)n1CC1CCCO1)c1nc3ccccc3nc1n2CCC(C)C` (stereo not drawn), the activity, negative = inhibition is -12.2% (inactive). Take `CCOc1ccc(NC(=O)c2nn(C)cc2Br)cc1`: the activity, negative = inhibition is 3.62% (inactive). The same measure for `COc1cccc(OC)c1C(=O)N1CCN(S(=O)(=O)c2ccc(C)cc2)CC1`: 6.68% (inactive); for `CC(C)=CCC(C)(C)CNC(=O)NC1CCCCC1`: 10.9% (inactive); for `O=C(O)CCSc1ccc2ccccc2n1`: 0.928% (inactive).

With `N#CC1(c2ccccc2)CCC(=NO)CC1` (stereo not drawn), the activity, negative = inhibition was 11.5% (inactive).

`Cc1ccc2[nH]c3c(c2c1)CN(C(=O)CN1CC(C)OC(C)C1)CC3` (stereo not drawn): the activity, negative = inhibition is 2.26% (inactive). The same measure for `CCOc1ccc(Br)cc1CC(=O)O`: 12.6% (inactive); for `Nc1nnnn1N=C1CCCCC1`: -8.04% (inactive). Take `Cn1c(=O)c2c(nc(NCc3ccc4c(c3)OCO4)n2Cc2ccc(F)cc2)n(C)c1=O`: the activity, negative = inhibition was -22% (inactive).
